From PubChem BioAssay (NCI)
Compounds without any hit were thinned out: in the full panel of roughly 79,000, 15% have a hit. A number with no mark means an inactive call. Activity calls are given as the source filed them. Cut-off read from the data, not from the text of the source: active = growth inhibition above about 70%; inactive = the rest.

Columns and labels:
[1] = NCI Yeast Anticancer Drug Screen. Data for the rad52 strain (AID 147);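 note: 0% = growth of vehicle-treated control cultures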; conditions: S. cerevisiae rad52 mutant growth inhibition, hits give high values
How it was run: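 DNA repair-defective yeast; compound exposure; growth scored against vehicle controls.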

[2] = NCI Yeast Anticancer Drug Screen. Data for the wt1 strain (AID 149);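 note: 0% = growth of vehicle-treated wt1 cultures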; conditions: S. cerevisiae wt1 strain (SPY 50644) growth inhibition, hits give high values
How it was run: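 Using yeast strain wt1, compound-induced growth inhibition was determined against vehicle-treated cultures.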

[3] = NCI Yeast Anticancer Drug Screen. Data for the rad50EPP+ strain (AID 151);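 note: 0% = growth of vehicle-treated control cultures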; conditions: S. cerevisiae rad50 mutant strain, hits give high values
How it was run: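 rad50EPP+ yeast treated with test compounds. Readout: growth vs vehicle control.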

[4] = NCI Yeast Anticancer Drug Screen. Data for the mgt1 strain (AID 153); conditions: S. cerevisiae mgt1 mutant growth inhibition, hits give high values
How it was run: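 Growth inhibition relative to vehicle controls was scored for the mgt1 yeast strain after compound exposure.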

[5] = NCI Yeast Anticancer Drug Screen. Data for the rad50 strain (AID 155);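 note: 0% = growth of vehicle-only cultures of the same strain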; conditions: S. cerevisiae rad50 strain growth inhibition, hits give high values
How it was run: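 Relative growth inhibition (compound vs vehicle) was measured in yeast with a defined repair-gene alteration.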

[6] = NCI Yeast Anticancer Drug Screen. Data for the mec2-1 strain (AID 157); conditions: S. cerevisiae mec2-1 strain, hits give high values
How it was run: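 Growth inhibition is read against vehicle-treated controls after compound exposure of the mec2-1 yeast strain, which is defective in DNA damage repair or cell cycle control.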

[7] = NCI Yeast Anticancer Drug Screen. Data for the rad14 strain (AID 159);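 note: 0% = growth of vehicle-treated control cultures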; conditions: S. cerevisiae rad14 strain growth inhibition, hits give high values
How it was run: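 Screen for anticancer potential: a yeast strain altered in DNA damage repair is grown with compound, and reduced growth is quantified against vehicle controls.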

[8] = at 5.0 µM (retest, dose inferred, filed as 0.5)
[9] = at 50.0 µM (retest, dose inferred, filed as 5.0)

For `Cc1cccc[n+]1C1CCc2c(ccc3ccccc23)C1=O` (centres undefined), which growth inhibition ([1]; at 1.2 µM) is on record?
Its growth inhibition is 5%.

And the growth inhibition ([1]; at 3.7 µM)?
The growth inhibition was 2%.

What about the growth inhibition ([1]; at 11.0 µM) of the same compound?
Its growth inhibition is 1%.

What about the growth inhibition ([1]; at 33.0 µM) of the same compound?
The growth inhibition was 14%.

What about the growth inhibition ([1]; at 100.0 µM) of the same compound?
The growth inhibition was 70% (active).

And the growth inhibition ([2]; at 1.2 µM)?
Its growth inhibition is -2%.

What about the growth inhibition ([2]; at 3.7 µM) of the same compound?
The growth inhibition was -4%.

And the growth inhibition ([2]; at 11.0 µM)?
The growth inhibition was -1%.

And the growth inhibition ([2]; at 33.0 µM)?
The growth inhibition was -3%.

And the growth inhibition ([2]; at 100.0 µM)?
The growth inhibition was 13%.

What about the growth inhibition ([3]; at 1.2 µM) of the same compound?
The growth inhibition was 6%.

What about the growth inhibition ([3]; at 3.7 µM) of the same compound?
The growth inhibition was 9%.

What about the growth inhibition ([3]; at 11.0 µM) of the same compound?
The growth inhibition was 8%.

What about the growth inhibition ([3]; at 33.0 µM) of the same compound?
The growth inhibition was 37%.

What about the growth inhibition ([3]; at 100.0 µM) of the same compound?
The growth inhibition was 63%.

What about the growth inhibition ([4]; at 1.2 µM) of the same compound?
Its growth inhibition is -4%.

And the growth inhibition ([4]; at 3.7 µM)?
The growth inhibition was 2%.

And the growth inhibition ([4]; at 11.0 µM)?
Its growth inhibition is 0%.

And the growth inhibition ([4]; at 33.0 µM)?
The growth inhibition was 2%.

What about the growth inhibition ([4]; at 100.0 µM) of the same compound?
The growth inhibition was 35%.

What about the growth inhibition ([5]; at 1.2 µM) of the same compound?
Its growth inhibition is 5%.

And the growth inhibition ([5]; at 3.7 µM)?
The growth inhibition was 2%.

What about the growth inhibition [5, 8] of the same compound?
The growth inhibition was -1%.

What about the growth inhibition ([5]; at 11.0 µM) of the same compound?
Its growth inhibition is 0%.

What about the growth inhibition ([5]; at 33.0 µM) of the same compound?
Its growth inhibition is 16%.

And the growth inhibition [5, 9]?
The growth inhibition was 40%.

What about the growth inhibition ([5]; at 50.0 µM) of the same compound?
Its growth inhibition is 74.9% (active).

What about the growth inhibition ([5]; at 100.0 µM) of the same compound?
Its growth inhibition is 68%.

What about the growth inhibition ([6]; at 1.2 µM) of the same compound?
Its growth inhibition is -1%.

What about the growth inhibition ([6]; at 3.7 µM) of the same compound?
The growth inhibition was -4%.

What about the growth inhibition [6, 8] of the same compound?
Its growth inhibition is 2%.

What about the growth inhibition ([6]; at 11.0 µM) of the same compound?
The growth inhibition was -1%.

What about the growth inhibition ([6]; at 33.0 µM) of the same compound?
The growth inhibition was 2%.

What about the growth inhibition [6, 9] of the same compound?
The growth inhibition was 70% (active).

And the growth inhibition ([6]; at 50.0 µM)?
The growth inhibition was 74.3% (active).

And the growth inhibition ([6]; at 100.0 µM)?
Its growth inhibition is 62%.

And the growth inhibition ([7]; at 1.2 µM)?
The growth inhibition was 4%.

And the growth inhibition ([7]; at 3.7 µM)?
The growth inhibition was 2%.

And the growth inhibition ([7]; at 11.0 µM)?
Its growth inhibition is 3%.
